Experimental data: PubChem BioAssay AID1159580 (chemical genetic matrix, 2015)
Where “and” joins values, the source holds several entries; their conditions need not be identical. Identical values can stand only once. Out of some 5,500 compounds screened, about 2,000 (36%) were called active. Roughly 18% stayed inconclusive and do not appear here. No stated cut-off is given here; in the data, active means normalized growth mostly below about 0.91 (no sharp cut-off); inconclusive means no clear call, values can overlap the other calls; inactive means mostly above about 0.92. The list shows a part of the results.

Experiment: chemical genetic growth profiling, strain panel (AID 1159580);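 further: tested at 20 µM; growth read once vehicle control cultures reached saturation at 30 °C; 1 = growth at the plate median or of vehicle wells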
Settings: S. cerevisiae deletion strains, growth OD

Measured: normalized growth

O=C1CCC(N2C(=O)c3ccccc3C2=O)C(=O)N1 (stereo unspecified)
inactive: locus YAL013W, strain DEP1, stronger effect = lower value 1.02 and 0.99 | locus YAL021C, strain ccr4, stronger effect = lower value 0.999 | locus YAL026C, strain drs2, stronger effect = lower value 1.01 | locus YAL030W, strain snc1, stronger effect = lower value 1.01 | locus YAL040C, strain CLN3, stronger effect = lower value 1.01 | locus YBL061C, strain skt5, stronger effect = lower value 1.02 | locus YBR009C, strain hhf1, stronger effect = lower value 1.03 | locus YBR021W, strain FUR4, stronger effect = lower value 0.995 | locus YBR023C, strain chs3, stronger effect = lower value 1.03 | locus YBR171W, strain sec66, stronger effect = lower value 1.02 | locus YBR229C, strain ROT2, stronger effect = lower value 1.01 | locus YBR231C, strain swc5, stronger effect = lower value 1.01 | locus YBR279W, strain paf1, stronger effect = lower value 1.03 | locus YCL011C, strain gbp2, stronger effect = lower value 1.03 | locus YCL016C, strain dcc1, stronger effect = lower value 1.03 | locus YCL029C, strain bik1, stronger effect = lower value 0.989 | locus YCL061C, strain MRC1 (second series), stronger effect = lower value 1 | locus YCL061C, strain MRC1, stronger effect = lower value 1.01 | locus YCL069W, strain vba3, stronger effect = lower value 1.02 | locus YCR088W, strain abp1, stronger effect = lower value 1.01 | locus YDL005C, strain med2, stronger effect = lower value 1.01 | locus YDL035C, strain GPR1, stronger effect = lower value 1.02 | locus YDL040C, strain nat1, stronger effect = lower value 1.02 | locus YDL074C, strain BRE1, stronger effect = lower value 1.01 | locus YDL101C, strain DUN1, stronger effect = lower value 1.02 | locus YDL134C, strain PPH21, stronger effect = lower value 1.01 | locus YDL185W, strain tfp1, stronger effect = lower value 0.99 | locus YDL192W, strain arf1, stronger effect = lower value 0.992 | locus YDR001C, strain nth1, stronger effect = lower value 1.02 | locus YDR069C, strain doa4, stronger effect = lower value 1.02 | locus YDR101C, strain arx1, stronger effect = lower value 0.971 | locus YDR137W, strain rgp1, stronger effect = lower value 1.01 | locus YDR150W, strain NUM1, stronger effect = lower value 1.01 | locus YDR159W, strain sac3, stronger effect = lower value 0.974 | locus YDR162C, strain NBP2, stronger effect = lower value 1.04 | locus YDR195W, strain ref2 0.977 | locus YDR297W, strain sur2, stronger effect = lower value 1.01 | locus YDR318W, strain mcm21, stronger effect = lower value 0.977 | locus YDR334W, strain swr1, stronger effect = lower value 1.02 | locus YDR335W, strain msn5, stronger effect = lower value 1.02 | locus YDR363W, strain ESC2, stronger effect = lower value 1 | locus YDR388W, stronger effect = lower value 0.991 | locus YDR392W, strain spt3, stronger effect = lower value 0.958 | locus YDR502C, strain sam2, stronger effect = lower value 0.981 | locus YEL003W, strain gim4, stronger effect = lower value 1.02 | locus YEL037C, strain rad23, stronger effect = lower value 1.02 | locus YEL061C, strain CIN8 (second series), stronger effect = lower value 1.02 | locus YEL061C, strain CIN8, stronger effect = lower value 1.01 | locus YER002W, strain NOP16, stronger effect = lower value 1.01 | locus YER015W, strain faa2, stronger effect = lower value 1.02 | locus YER016W, strain bim1, stronger effect = lower value 1 | locus YER110C, stronger effect = lower value 0.99 | locus YER111C, strain swi4, stronger effect = lower value 1.02 | locus YER155C, strain BEM2 (second series), stronger effect = lower value 0.998 | locus YER155C, strain BEM2, stronger effect = lower value 1 | locus YER167W, strain BCK2, stronger effect = lower value 1.01 | locus YFR010W, strain ubp6, stronger effect = lower value 1.02 | locus YGL078C, strain dbp3, stronger effect = lower value 0.997 | locus YGL086W, strain mad1, stronger effect = lower value 0.985 | locus YGL167C, strain pmr1, stronger effect = lower value 1.02 | locus YGL173C, strain kem1, stronger effect = lower value 1.01 | locus YGL227W, strain vid30, stronger effect = lower value 1.02 | locus YGL240W, strain doc1, stronger effect = lower value 0.986 | locus YGL248W, strain PDE1, stronger effect = lower value 1.01 | locus YGL253W, strain hxk2, stronger effect = lower value 1.01 | locus YGR078C, strain PAC10, stronger effect = lower value 1.02 | locus YGR135W, strain pre9, stronger effect = lower value 0.988 | locus YGR229C, strain SMI1, stronger effect = lower value 1.04 | locus YGR252W, strain gcn5, stronger effect = lower value 0.969 | locus YHR013C, strain ard1, stronger effect = lower value 1.04 | locus YHR027C, strain rpn1, stronger effect = lower value 1.01 | locus YHR030C, strain SLT2, stronger effect = lower value 1 and 0.974 | locus YHR079C, strain IRE1 (second series), stronger effect = lower value 0.981 | locus YHR079C, strain IRE1, stronger effect = lower value 0.971 | locus YHR094C, strain hxt1, stronger effect = lower value 0.994 | locus YHR129C, strain ARP1, stronger effect = lower value 1 | locus YHR142W, strain chs7, stronger effect = lower value 1.04 | locus YHR200W, strain rpn10, stronger effect = lower value 0.986 | locus YIL066C, strain RNR3, stronger effect = lower value 1.01 | locus YIL073C, strain SPO22, stronger effect = lower value 1.01 | locus YIL125W, strain kgd1, stronger effect = lower value 0.997 | locus YIR030C, strain dcg1, stronger effect = lower value 0.994 | locus YJL092W, strain hpr5, stronger effect = lower value 1.02 | locus YJL095W, strain BCK1 (second series), stronger effect = lower value 1.02 | locus YJL095W, strain BCK1, stronger effect = lower value 1.01 and 0.98 | locus YJL115W, strain asf1, stronger effect = lower value 1.01 | locus YJL129C, strain trk1, stronger effect = lower value 1.03 | locus YJL134W, strain LCB3, stronger effect = lower value 1.01 | locus YJL154C, strain vps35, stronger effect = lower value 1.01 | locus YJL164C, strain tpk1, stronger effect = lower value 1.03 | locus YJL166W, strain qcr8, stronger effect = lower value 1.03 | locus YJL168C, strain set2, stronger effect = lower value 0.991 | locus YJL187C, strain SWE1 (second series), stronger effect = lower value 1.01 | locus YJL187C, strain SWE1, stronger effect = lower value 1.01 | locus YJR043C, strain POL32, stronger effect = lower value 0.979 | locus YJR066W, strain TOR1, stronger effect = lower value 0.951
